Screening data: PubChem BioAssay, National Center for Advancing Translational Sciences (NCATS)
ELG1 genotox: genotoxicity induction in ELG1-luciferase HEK293T cells. HEK293T ELG1-luciferase reporter, luminescence, 16 h. Potency, µM (doses to about 46 µM), for inactives: at the top dose activity change, positive = activation, usual class: activators. actives 1.3% (n = 330,000); also: % of control where 0% means no effect; nearly all actives have a fitted effect of over 60% in size
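Cells (2,000/well) expressing the ELG1-luciferase fusion are dosed by pin tool and kept 16 hr at 37 °C, 5% CO2. Signal comes from ONE-Glo luciferase reagent after 30 min at room temperature.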
Rab9 prom act: activates the Rab9 promoter. actives 2.8% (n = 320,000). Potency, µM (highest dose often 9.22 µM), for inactives: at the highest dose activation, negative = inhibition, actives largely listed as activators. Huh7 Rab9 promoter-luciferase reporter, luminescence, 24 h. AID 485297; also: % of control where 0% means no effect; nearly all actives have a fitted effect of over 60% in size
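Luciferase signal after 10 min detection reagent at ambient indicates Rab9 promoter upregulation; stably transfected Huh7 cells were treated 24 h with compound in DMSO at 37 °C, 5% CO2.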
SMN2 splice up: SMN2 splice variant enhancement; HEK293 SMN2-luciferase splicing reporter, luminescence, 30-36 h; Potency, µM (top dose mostly 46.1 µM), for the others: at the top dose activity change, positive = activation, actives largely listed as activators; actives 2.8% (n = 210,000); also: % of control where 0% means no effect; nearly all actives have a fitted effect of over 55% in size
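HEK293 cells carry an SMN2 […]–luciferase reporter in which exon 7 inclusion puts luciferase in frame. Cells were plated 10-12 h before compound addition, then incubated 30-36 h at 37C. ONE-Glo luminescence was read; sodium butyrate at 4.5 mM final served as control.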
ELG1 repair inh: ELG1-dependent DNA repair inhibition | HEK293T ELG1-luciferase reporter, luminescence, 16 h; DNA damage induced by 5-fluorouridine | Potency, µM (titrated, usually from 46.1 µM), inactives show top-dose activity change, negative = inhibition, actives largely listed as inhibitors | actives 2.3% (n = 330,000) | AID 504467; also: % is scaled to controls: 0 for no effect and ±100 for the full control effect; nearly all actives have a fitted effect of over 55% in size
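Cells (2,000 per well) received 5-fluorouridine plus test compound or DMSO and were incubated 16 hr at 37 °C, 5% CO2. Luciferase activity was read by luminescence 30 min after ONE-Glo addition; signal suppression marked inhibition of damage-induced ELG1 function.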
NPC1 prom act: NPC1 promoter activation; Huh7 NPC1 promoter luciferase reporter, 24 h; Potency, µM (highest dose often 9.22 µM), without a hit: at the top dose activation, actives largely listed as activators; actives 2.4% (n = 320,000); AID 485313; also: % of control where 0% means no effect; nearly all actives have a fitted effect of over 60% in size
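Quantitative HTS used a cell-based reporter: Huh7 cells stably bearing the NPC1 promoter upstream of luciferase were treated with compounds for 24 h, and promoter activation was read as luminescence.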
FLuc modulator: counter-screen for miR-21 project: firefly luciferase inhibitors or activators | P08659 | purified FLuc, Km substrates, luminescence inhibition | Potency, µM (doses to about 57.5 µM), without a hit: top-dose activity change, negative = inhibition, most hits filed as inhibitors | actives 6.9% (n = 360,000);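 also: plate controls were vehicle for no effect and reference inhibitor for full effect; nearly all actives have a fitted effect of over 55% in size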
Target sequence (P08659 whole entry, looked up): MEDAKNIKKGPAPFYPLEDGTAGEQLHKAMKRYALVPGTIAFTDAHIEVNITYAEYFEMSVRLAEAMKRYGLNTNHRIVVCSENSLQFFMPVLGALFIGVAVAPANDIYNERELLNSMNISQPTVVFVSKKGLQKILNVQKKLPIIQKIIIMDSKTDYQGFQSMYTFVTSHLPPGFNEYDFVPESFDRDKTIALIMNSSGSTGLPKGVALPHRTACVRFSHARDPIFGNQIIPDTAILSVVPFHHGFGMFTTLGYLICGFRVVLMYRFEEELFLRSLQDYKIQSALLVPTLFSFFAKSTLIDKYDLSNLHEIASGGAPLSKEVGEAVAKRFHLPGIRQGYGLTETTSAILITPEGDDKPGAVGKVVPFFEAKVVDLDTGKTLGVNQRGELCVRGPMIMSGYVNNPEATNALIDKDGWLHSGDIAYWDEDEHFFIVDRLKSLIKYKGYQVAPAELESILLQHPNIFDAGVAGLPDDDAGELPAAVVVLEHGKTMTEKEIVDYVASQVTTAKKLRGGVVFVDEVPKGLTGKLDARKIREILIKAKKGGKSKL
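Purified P. pyralis luciferase, 10 nM final, with Km-level 10 uM D-luciferin and 10 uM ATP in 50 mM Tris acetate pH 7.5, 10 mM Mg acetate, 0.01% Tween-20, 0.05% BSA; 6-point qHTS titration about 60 µM downward; luminescence read.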
* marks the source's active call; other numbers are inactive results; ? = inconclusive; / = no result given; [ ] = remark or other dose. Rows were chosen to be rich in hits. Some 9.2% of all compounds tested hit in one or more screens of this group. Calls follow the shape of the dose curve; as a rule, active = well fitted curve in the direction sought with a large enough effect; inconclusive = small, poorly fitted or top-dose-only effect, or another doubt; inactive = no such curve, though single readings can be large; an effect the other way counts as inactive or inconclusive. Potency is read from the fitted curve at half-maximal effect.

SMILES	ELG1 genotox	Rab9 prom act	SMN2 splice up	ELG1 repair inh	NPC1 prom act	FLuc modulator
CCOC(=O)N1CCN(C(=O)c2cc3c(s2)-c2ccccc2OC3)CC1	3%	-5%	1%	-7%	-1%	1%
Cc1nnsc1-c1onc(C)c1C(=O)Nc1cc(Cl)cc(Cl)c1	-19%	-4%	/	16µM*	-2%	0%
CCCc1ccc(-c2cc(NC(=O)CSc3n[nH]c(N)n3)n(-c3ccccc3)n2)cc1	?	15%	2%	6%	17%	4.3µM*
Cc1ccc(-c2ccc(/C=N/NC(N)=S)o2)cc1	12%	?	/	?	?	6.7µM*
CCN(CC)CCN(Cc1cc2ccc(C)c(C)c2[nH]c1=O)C(=S)NCc1ccco1	-3%	3%	/	8%	-3%	-2%
CC(C)Sc1nc(N)nc(-c2cccs2)c1C#N	?	2.8µM*	18µM*	?	?	17µM*
Cc1ccc(Nc2nc(-c3sc(NC(=O)c4ccc([N+](=O)[O-])cc4)nc3C)cs2)cc1	3%	0%	-9%	?	-2%	?
Cc1cc(Cl)ccc1OCC(=O)NCCOc1nc(N2CCOCC2)nc(N2CCOCC2)n1	2%	8%	-7%	10µM*	-3%	5%
c1ccn2cc(CSC3=NCCS3)nc2c1	?	?	?	?	?	19µM*
Cn1c(N/N=C/c2cc3ccccc3nc2Cl)nc2ccccc21	?	0.45µM*	2.2µM*	?	1µM*	0.027µM*
Cc1nc(NC(=O)c2cccs2)ccc1Br	?	3.5µM*	11µM*	?	3.5µM*	6µM*
CN(C)c1nc(OCCNC(=O)COc2ccc(Cl)cc2Cl)nc(N2CCOCC2)n1	0%	-10%	8%	?	4%	3%
O=C(Nc1ccc(NC(=O)c2ccccc2Cl)cc1)c1cccnc1	5%	2%	/	-8%	3%	-11%
CCCC(C(=O)NCc1ccco1)N(Cc1ccco1)C(=O)CNS(=O)(=O)c1ccccc1 (stereo not given)	-8%	-2%	/	-14%	2%	2%
CN1CC(c2ccc(C#N)cc2)C2(COc3ccccc3C2=O)C12C(=O)Nc1ccccc12 (stereo not given)	-7%	0%	-2%	-4%	-4%	-2%
Cc1cc(C2=NNC(=NC3CC3)SC2)c(C)n1-c1ccccc1	-10%	-40%	-101%	4.6µM*	-32%	0.076µM*
Cc1cc(C(=O)CSc2nncs2)c(C)n1-c1ccc2c(c1)OCO2	5%	2.2µM*	-12%	?	?	19µM*
COc1ccc(-c2c3c(=O)n(C)c(=O)n(C)c3c3c(-c4cccc(C)c4)nc4ccccc4n23)cc1	/	/	0%	/	/	8%
CCOC(=O)C1(Cc2cccc(OC)c2)CCCN(C(=O)CNC(C)=O)C1 (stereo not given)	?	3.2µM*	/	?	?	15µM*
COc1ccccc1OCC(=O)Nc1ccc2c(c1)C(=O)N(CC1CCCO1)C2=O (stereo not given)	-5%	-4%	0%	-4%	-1%	-5%
COc1ccc(-c2nc(-c3ccc(Br)o3)no2)cc1	1.2µM*	0.45µM*	10µM*	?	0.63µM*	0.95µM*
Cc1cccc(NC(=O)COc2coc(CN3CCN(c4ccccc4)CC3)cc2=O)c1	-5%	0%	/	-17%	-5%	3%
COc1ccc(-c2cc(C(F)F)n3ncc(C(=O)N4CCN(C(=O)c5ccco5)CC4)c3n2)cc1	-8%	-4%	9%	3.3µM*	-6%	1%
O=C(NCCCN1CCOCC1)C(=O)N/N=C/c1ccc2c(c1)OCO2	-1%	2%	-2%	2%	1%	-16%
CC1(C)CC(=O)C(C=NCc2ccc3c(c2)OCO3)=C(O)C1	9%	7%	1%	18%	7%	-3%
Cc1ccc(/C=C/C(=O)NCc2cccs2)cc1	?	6%	11µM*	?	25%	11µM*
NCCOc1ccccc1OCCN	9%	-8%	-11%	13%	1%	0%
CCCN(Cc1cccs1)C(=O)Nc1cc(C)cc(C)c1	/	/	/	/	/	-11%
